Source: PubChem BioAssay (NCATS)
Results filed as inconclusive are left out. Where a call stands in place of a potency, no number is given. Active and inactive are the calls of the source. Calls come from the whole dose curve; as a rule, active = well fitted curve in the direction sought with a large enough effect; inconclusive = small, poorly fitted or top-dose-only effect, or another doubt; inactive = no such curve, though single readings can be large; an effect the other way counts as inactive or inconclusive.

How the values were obtained:
[1] = qHTS of pediatric cancer cell lines to identify multiple opportunities for drug repurposing: Primary screen for Rh18 cells (AID 1347102); note: nearly all actives have a fitted effect of over 65% in size; note: potency is the fitted concentration of half-maximal effect
Procedure, shortened: (§1)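 Cells (500-1,000/well) in growth media were settled 5 h at 37 degrees C, then given compounds for 48 h. Viability was read as CellTiter-Glo luminescence. Primary runs used MIPE at 11 points (0.78 nM-46 µM) and NPC at 8 points (0.59 nM-46 µM); follow-ups used 11 points.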

[2] = qHTS of pediatric cancer cell lines to identify multiple opportunities for drug repurposing: Primary screen for OHS-50 cells (AID 1347103); note: nearly all actives have a fitted effect of over 40% in size; note: potency is the fitted concentration of half-maximal effect
Procedure, shortened: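 Cells (500-1,000/well) rested 5 h, then received compounds for 48 h; metabolically active cells were measured by CellTiter-Glo luminescence. Final concentrations spanned up to 46 µM (MIPE, 11-point) or 0.59 nM-46 µM (NPC, 8-point) in primary screens, 11-point in follow-ups.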

[3] = qHTS of pediatric cancer cell lines to identify multiple opportunities for drug repurposing: Primary screen for RD cells (AID 1347104); note: nearly all actives have a fitted effect of over 55% in size; note: potency is the fitted concentration of half-maximal effect
Procedure, shortened: (§2)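 Cells seeded at 500-1,000 cells/well in growth media, rested 5 hours at 37 degrees C, 5% CO2, then dosed; MIPE compounds at 11-point (from 0.78 nM) and NPC at 8-point (from 0.59 nM) final concentrations. Viability by CellTiter-Glo luminescence after 48 hours.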

[4] = qHTS of pediatric cancer cell lines to identify multiple opportunities for drug repurposing: Primary screen for MG 63 (6-TG R) cells (AID 1347105); note: nearly all actives have a fitted effect of over 50% in size; note: potency is the fitted concentration of half-maximal effect
Procedure, shortened: as §2

[5] = qHTS of pediatric cancer cell lines to identify multiple opportunities for drug repurposing: Primary screen for control Hh wild type fibroblast cells (AID 1347106);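 note: a drop in luminescence marks cytotoxicity and a rise apparent proliferation; nearly all actives have a fitted effect of over 55% in size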
Procedure, shortened: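 Viability after 48 h compound treatment at 37C, 500-1,000 cells/well, read as ATP luminescence with CellTiter-Glo. Primary screens used 11-point (MIPE, 0.78 nM-46 µM) or 8-point (NPC, 0.59 nM-46 µM) final concentrations; follow-up screens used 11-point dilutions.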

[6] = qHTS of pediatric cancer cell lines to identify multiple opportunities for drug repurposing: Primary screen for Rh30 cells (AID 1347107); note: nearly all actives have a fitted effect of over 75% in size; note: potency is the fitted concentration of half-maximal effect
Procedure, shortened: as §1

[7] = qHTS of pediatric cancer cell lines to identify multiple opportunities for drug repurposing: Primary screen for Rh41 cells (AID 1347108); note: nearly all actives have a fitted effect of over 70% in size; note: potency is the fitted concentration of half-maximal effect;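 for activity change, negative = cytotoxic: luminescence drop marks cytotoxic hits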
Procedure, shortened: as §2

[8] = qHTS of pediatric cancer cell lines to identify multiple opportunities for drug repurposing: Confirmatory screen for A673 cells (AID 1347110);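 note: cells exposed to compound for 48 h before the viability read; nearly all actives have a fitted effect of over 65% in size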; note: potency is the fitted concentration of half-maximal effect
Procedure, shortened: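 Concentration-response curves came straight from titrations: 11 points (0.78 nM to 46 µM) for MIPE and several concentrations (0.59 nM to 46 µM) for NPC in primary, 11 points in follow-up. Readout: ATP luminescence at 48 h.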

[9] = qHTS of pediatric cancer cell lines to identify multiple opportunities for drug repurposing: Confirmatory screen for SK-N-MC cells (AID 1347111);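 note: cells exposed to compound for 48 h before the readout; nearly all actives have a fitted effect of over 70% in size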; note: potency is the fitted concentration of half-maximal effect
Procedure, shortened: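 Metabolically active cells were quantified by ATP-dependent luminescence (CellTiter-Glo, 15 min at room temperature) following 48 h treatment. Cells had been plated at 500-1,000 per well and settled for 5 h beforehand.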

[10] = qHTS of pediatric cancer cell lines to identify multiple opportunities for drug repurposing: Confirmatory screen for BT-12 cells (AID 1347112); note: nearly all actives have a fitted effect of over 55% in size; note: potency is the fitted concentration of half-maximal effect
Procedure, shortened: as §1

[11] = qHTS of pediatric cancer cell lines to identify multiple opportunities for drug repurposing: Confirmatory screen for LAN-5 cells (AID 1347113); note: nearly all actives have a fitted effect of over 65% in size; note: potency is the fitted concentration of half-maximal effect
Procedure, shortened: as §1

[12] = qHTS of pediatric cancer cell lines to identify multiple opportunities for drug repurposing: Confirmatory screen for DAOY cells (AID 1347114); note: nearly all actives have a fitted effect of over 65% in size; note: potency is the fitted concentration of half-maximal effect
Procedure, shortened: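 Viability measured as metabolically active cells via CellTiter-Glo luminescence following 48 hours of compound exposure, 11-point dilutions in confirmatory testing. 500-1,000 cells/well plated 5 hours before dosing; controls were DMSO and 2.3 µM bortezomib.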

[13] = qHTS of pediatric cancer cell lines to identify multiple opportunities for drug repurposing: Confirmatory screen for NB-EBc1 cells (AID 1347115);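 note: cells exposed to compound for 48 h before the viability read; nearly all actives have a fitted effect of over 45% in size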; note: potency is the fitted concentration of half-maximal effect
Procedure, shortened: as §1

[14] = qHTS of pediatric cancer cell lines to identify multiple opportunities for drug repurposing: Confirmatory screen for BT-37 cells (AID 1347117); conditions: BT-37 pediatric cancer cells, viability; activity change, negative = cytotoxic: at 45.9 µM (top of the series); note: nearly all actives have a fitted effect of over 55% in size; note: potency is the fitted concentration of half-maximal effect
Procedure, shortened: as §1

[15] = qHTS of pediatric cancer cell lines to identify multiple opportunities for drug repurposing: Confirmatory screen for TC32 cells (AID 1347118); note: potency is the fitted concentration of half-maximal effect
Procedure, shortened: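 Measured quantity: luminescence from CellTiter-Glo, reflecting metabolically active TC32 cells following 48 h of compound. Curves came straight from multi-point titrations, with 8 or 11 points in primary and 11 in confirmatory screening.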

[16] = qHTS of pediatric cancer cell lines to identify multiple opportunities for drug repurposing: Confirmatory screen for MG 63 (6-TG R) cells (AID 1347119); note: nearly all actives have a fitted effect of over 55% in size; note: potency is the fitted concentration of half-maximal effect
Procedure, shortened: as §1

[17] = qHTS of pediatric cancer cell lines to identify multiple opportunities for drug repurposing: Confirmatory screen for control Hh wild type fibroblast cells (AID 1347121); note: nearly all actives have a fitted effect of over 70% in size
Procedure, shortened: as §1

[18] = qHTS of pediatric cancer cell lines to identify multiple opportunities for drug repurposing: Confirmatory screen for NB1643 cells (AID 1347109); note: potency is the fitted concentration of half-maximal effect; nearly all actives have a fitted effect of over 45% in size
Procedure, shortened: as §1

Structure (SMILES): OCCN1C[C@H](O)[C@@H](O)[C@H](O)[C@@H]1CO
- Potency [1]: inactive
- Potency [2]: inactive
- Potency [3]: inactive
- Potency [4]: inactive
- Potency [5]: inactive
- Potency [6]: inactive
- Potency [7]: inactive

Structure (SMILES): CCN(C(=O)c1c(O)c2c(Cl)cccc2n(C)c1=O)c1ccccc1
- Potency [1]: inactive
- Potency [2]: inactive
- Potency [3]: inactive
- Potency [4]: inactive
- Potency [5]: inactive
- Potency [6]: inactive
- Potency [7]: inactive

Structure (SMILES): C[C@]12CCC(=O)C=C1[C@@H]1CC1[C@H]1[C@H]3[C@@H]4C[C@H]4[C@@]4(CCC(=O)O4)[C@@]3(C)CC[C@H]12 (stereo partly specified)
- Potency [1]: inactive
- Potency [2]: 19.3 µM (active)
- Potency [3]: inactive
- Potency [4]: inactive
- Potency [5]: inactive
- Potency [6]: inactive
- Potency [7]: inactive

Structure (SMILES): CC[C@H](CC[C@@H](C)[C@H]1CC[C@H]2[C@@H]3CC=C4C[C@@H](O)CC[C@]4(C)[C@@H]3CC[C@]12C)C(C)C
- Potency [1]: inactive
- Potency [2]: inactive
- Potency [3]: inactive
- Potency [4]: inactive
- Potency [5]: inactive
- Potency [6]: inactive

Structure (SMILES): Cn1cc(-c2ccc3ncc(Cc4ccc5ncccc5c4)n3n2)cn1
- Potency [1]: inactive
- Potency [2]: inactive
- Potency [3]: inactive
- Potency [4]: inactive
- Potency [5]: inactive
- Potency [6]: inactive

Structure (SMILES): CCCCCCCCc1ccc(CCC(N)(CO)CO)cc1
- Potency [1]: 16.6 µM (active)
- Potency [2]: 15.3 µM (active)
- Potency [3]: 8.33 µM (active)
- Potency [4]: 18.7 µM (active)
- Potency [5]: inactive
- Potency [6]: 18.7 µM (active)
- Potency [7]: 18.7 µM (active)

Structure (SMILES): NC(=O)c1ncn([C@@H]2O[C@H](CO)[C@@H](O)[C@@H]2O)c1O
- Potency [1]: inactive
- Potency [2]: inactive
- Potency [3]: inactive
- Potency [4]: inactive
- Potency [5]: inactive
- Potency [6]: inactive
- Potency [7]: inactive

Structure (SMILES): N[C@H]1CN(c2c(F)cc3c(=O)c(C(=O)O)cn(C4C[C@@H]4F)c3c2Cl)CC12CC2 (stereo partly specified)
- Potency [1]: inactive
- Potency [2]: inactive
- Potency [3]: inactive
- Potency [4]: inactive
- Potency [5]: inactive
- Potency [6]: inactive

Structure (SMILES): CCc1ccc(C(=O)Nc2cc(CN3CCN(C)CC3)cc(C(F)(F)F)c2)cc1C#Cc1cnc2ccnn2c1
- Potency [1]: 14.8 µM (active)
- Potency [2]: 12.2 µM (active)
- Potency [3]: 18.7 µM (active)
- Potency [4]: 18.7 µM (active)
- Potency [5]: inactive
- Potency [6]: 14.8 µM (active)
- Potency [7]: 9.35 µM (active)

Structure (SMILES): C[C@H](CCC(=O)O)[C@H]1CCC2C3C[C@H](O)[C@@H]4C[C@H](O)CC[C@]4(C)C3CC[C@@]21C (stereo partly specified)
- Potency [1]: inactive
- Potency [2]: inactive
- Potency [3]: inactive
- Potency [4]: inactive
- Potency [5]: inactive
- Potency [6]: inactive
- Potency [7]: inactive

Structure (SMILES): O=S(=O)(O)CCSSCCS(=O)(=O)O
- Potency [1]: inactive
- Potency [2]: inactive
- Potency [3]: inactive
- Potency [4]: inactive
- Potency [5]: inactive
- Potency [6]: inactive
- Potency [7]: inactive
- Potency [8]: inactive
- Potency [9]: inactive
- Potency [10]: inactive
- Potency [11]: inactive
- Potency [12]: inactive
- Potency [13]: inactive
- Potency [14]: inactive
- Potency [15]: inactive
- Potency [16]: inactive
- Potency [17]: inactive

Structure (SMILES): N#Cc1cc(NC(=O)Nc2nnc(-c3ccncc3)s2)ccc1-c1cn[nH]c1
- Potency [1]: inactive
- Potency [2]: inactive
- Potency [3]: inactive
- Potency [4]: inactive
- Potency [5]: inactive

Structure (SMILES): COC(=O)[C@@H]1CC2=CC(=O)CC[C@]2(C)[C@@]23O[C@@H]2C[C@@]2(C)[C@H](CC[C@@]24CCC(=O)O4)[C@@H]13
- Potency [1]: inactive
- Potency [2]: inactive
- Potency [3]: inactive
- Potency [4]: inactive
- Potency [5]: inactive
- Potency [6]: inactive
- Potency [7]: inactive

Structure (SMILES): CC(O)(C#Cc1ccc2c(c1)N(c1nc(N)ncc1Cl)CC2)c1nccs1 (stereo unspecified)
- Potency [1]: inactive
- Potency [2]: 24.3 µM (active)
- Potency [3]: 18.7 µM (active)
- Potency [4]: 9.35 µM (active)
- Potency [5]: inactive
- Potency [6]: inactive
- Potency [7]: inactive

Structure (SMILES): O=C(C=CC#Cc1cccc(NS(=O)(=O)c2ccccc2)c1)NO
- Potency [1]: 1.66 µM (active)
- Potency [2]: 5.44 µM (active)
- Potency [3]: 5.26 µM (active)
- Potency [4]: 5.9 µM (active)
- Potency [5]: inactive
- Potency [6]: 11.8 µM (active)
- Potency [7]: 2.96 µM (active)
- Potency [18]: 2.33 µM (active)
- Potency [8]: 1.65 µM (active)
- Potency [9]: 0.414 µM (active)
- Potency [10]: 18.5 µM (active)
- Potency [11]: 2.61 µM (active)
- Potency [12]: 7.37 µM (active)
- Potency [13]: 5.85 µM (active)
- Potency [14]: 2.61 µM (active)
- Potency [15]: 0.737 µM (active)
- Potency [16]: 2.61 µM (active)

Structure (SMILES): CN[C@H](CC(C)C)C(=O)N[C@H]1C(=O)N[C@@H](CC(N)=O)C(=O)N[C@@H]2C(=O)N[C@H]3C(=O)N[C@H](C(=O)N[C@H](C(=O)O)c4cc(O)cc(O)c4-c4cc3ccc4O)[C@H](O)c3ccc(c(Cl)c3)Oc3cc2cc(c3O[C@@H]2O[C@H](CO)[C@@H](O)[C@H](O)[C@@H]2O[C@H]2C[C@](C)(N)[C@H](O)[C@H](C)O2)Oc2ccc(cc2Cl)[C@H]1O
- Potency [1]: inactive
- Potency [2]: inactive
- Potency [3]: inactive
- Potency [4]: inactive
- Potency [5]: inactive
- Potency [6]: inactive
- Potency [7]: inactive

Structure (SMILES): CCOC(=O)[C@H](CCc1ccccc1)N[C@@H](C)C(=O)N1[C@@H](C(=O)O)C[C@H]2CCC[C@@H]21
- Potency [1]: 16.6 µM (active)
- Potency [2]: 19.3 µM (active)
- Potency [3]: 18.7 µM (active)
- Potency [4]: 18.7 µM (active)
- Potency [5]: inactive
- Potency [6]: 18.7 µM (active)
- Potency [7]: 11.8 µM (active)

Structure (SMILES): N#CC(=C(O)c1ccc(Cl)cc1Cl)c1nc2cc(Cl)ccc2c(=O)[nH]1
- Potency [1]: inactive
- Potency [2]: inactive
- Potency [3]: inactive
- Potency [4]: inactive
- Potency [5]: inactive
- Potency [6]: inactive
- Potency [7]: inactive
